Reference: the supplement of paper PMC11417369
± gives the standard deviation of the averaged measurements. The full ranking holds about 25,000 sequences; the median of “ln(normalized median fluorescence intensity)” is about 7.9, and the highest 2% start at about 11. Only a selection was taken, and the highest values are over-represented in it overall.

Test system: PfAP2-I AP2 domain 3 (GST-tagged)
Experiment: gcPBM binding intensity (ln(normalized median fluorescence intensity)); higher = stronger DNA binding
How it was run: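 Binding intensity is defined as the maximum Masliner-normalised natural-log median intensity across replicate spots for either probe orientation. It was measured on an Agilent 4 × 180k array of primer-extended double-stranded 36-bp intergenic genomic probes and negative controls, to which GST-tagged P. falciparum DNA-binding domains made in E. coli were applied for 1 h in 1× PBS with 1% milk, 0.2 mg/ml BSA, 0.5% salmon testes DNA and 0.03% Triton X-100. Detection was by Alexa488 anti-GST antibody and scanning at 488 nm.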

Row | Sequence | gcPBM binding intensity (ln)
1 | ATATGCACTCATTGTGCACACGCATATTACGAAAAG [CACACA_site2637] | 11 ± 0.35
2 | ATAAGTATAAGAATCAGTACACAGTTTCTACATACT [XGTACX_site5834] | 7.56 ± 0.51
3 | TTTTGATTAAGTGAATTTTTTTATTTATATAAATAT [TGCATGCA_negctrl_site479] | 7.54 ± 0.56
4 | ACATTAAGACACATTGCACACGTGCACCCATAGAAA [CACACA_site8029] | 10.965 ± 0.007
5 | GTGTGGTTACAGACACGAACACATTTTTTAAATATT [CACACA_negctrl_site83] | 7.83 ± 0.28
6 | CGGATGAATATATATGCACACATCTTTTGTAAAAAT [CACACA_site3190] | 9.16 ± 0.11
7 | AGACATAAGATAATTACACACAATACATCCCTATAT [CACACA_site2227] | 7.76 ± 0.57
8 | ATGTAGAAGTAATGCACACATATGTATTTATATATA [CACACA_site5391] | 10.9 ± 0.68
9 | TTAAAATAAAGAAAATGTACATAAATAAAAATAAAG [XGTACX_site2280] | 8.35 ± 0.45
10 | ACTTATATTATAAATTGTACAAATATTATATTTGGT [XGTACX_site1424] | 7.76 ± 0.54
11 | TTAATATATTATCTGGTGCATAAACACGTTATACCT | 11.3 ± 0.64
12 | GAATATGTAAAGAAAGGTACACATGAAAATATGTGT [XGTACX_site446] | 7.71 ± 0.66
13 | TATTTATGCACGCGTGCACACACATATGAAAAAAGG [CACACA_site9090] | 11.1 ± 0.59
14 | AAATAACAAAAGAAGGTGCTCATAAAAATTCATACA [GTGCAC_site9864] | 8.51 ± 0.28
15 | ATCATTTTTAATAAATGTACAAGTTTTAAAAAAAAA [XGTACX_site7340] | 7.7 ± 0.6
16 | AAATTACCCATCCATACACACATATTTTTTTTAATT [CACACA_site2189] | 7.96 ± 0.64
17 | TGTAAAATATAAAAAGTGCATTTCTTTTAATATGAT | 9.96 ± 0.19
18 | TTAACATACACTCTAGTGCATATATATAACAAAATA [GTGCAC_site9724] | 10 ± 0.17
19 | AGCAAAACAAAAAAATTAAAATTAACATATAATCAT [GTGCAC_negctrl_site393] | 7.38 ± 0.62
20 | TAAACGTTAGTATGTGTGCACATTAGTAATTTAAAA | 9.65 ± 0.3
21 | TTTTTAATTCAAAAAATAATATATTATATTTCAAAT [CACACA_negctrl_site737] | 7.38 ± 0.48
22 | GTATTATTATTTTATGCATGTACATTGAATTATATT [TGCATGCA_site34] | 8.26 ± 0.44
23 | TAAATTTATGGACACACACACATATATATATATATA [CACACA_site4620] | 9.45 ± 0.35

Row | Sequence | gcPBM binding intensity (ln)
24 | TATGTGTGCAAAAACTGTACACATTAAAGGTATATA [XGTACX_site7627] | 9.32 ± 0.28
25 | ATTAATATATAACGTGCACACACACCGTTACGTATG [CACACA_site8543] | 10.3 ± 0.35
26 | ATATATACATATAAATGTACATAATTATTATGCACA [XGTACX_site1261] | 11.3 ± 0.82
27 | AATATTTTTTTATAAACACACATATATATAAATATA [CACACA_site3524] | 7.89 ± 0.33
28 | ATATATTATAGAGGTGTGCACTACATACATTATAAT [GTGCAC_site9991] | 10.9 ± 0.4
29 | AATAAAAAAAAATGCACACATATATATATATATATA [CACACA_site2421] | 9.67 ± 0.52
30 | CTATATTTCGTTGGACGTACAAATGTGATAATTAGG [XGTACX_site3232] | 8.06 ± 0.46
31 | GTATTTCTTTAATATACACACACCAAAACAAAAAAA [CACACA_site579] | 8.13 ± 0.49
32 | TATATTGCAAAAAGTACACACATAAATAAATACATA [CACACA_site6589] | 8.2 ± 0.24
33 | ATATATGTACAAATTGTGCGCAATAATTTTGTCTTT | 9.06 ± 0.33
34 | ATACATATATGTGTGTGTACATAAATGTATATATTT [XGTACX_site6242] | 7.93 ± 0.38
35 | AAAAAATTAAAAATCACACATAAATATATATAAAAA [CACACA_site4192] | 7.53 ± 0.67
36 | TTTAATTATTAAATGGTGCACTTGAAATATAAAAAT | 11 ± 0.45
37 | ATATATAAATATATTTGTACATATAATATGTATTAT [XGTACX_site8820] | 7.75 ± 0.47
38 | TACAATCTAAAATACACACGCACACCGAAAAAAAAA [CACACA_site3520] | 8.13 ± 0.37
39 | AAATGTTATAACTCTTGAAAAAACAAAATATCATCA [CACACA_negctrl_site1156] | 7.57 ± 0.49
40 | ATTTCTCAATCGTAATGTACAAAAAAAAGGGAAAAG [XGTACX_site2781] | 7.9 ± 0.58
41 | TTTTTTCAATTTTTTTTAAATAAACCACAAAAAAAA [CACACA_negctrl_site1701] | 7.74 ± 0.49
42 | ATATAGATCTACACTGCACACATTTTTAACACTGCT [CACACA_site1882] | 9.04 ± 0.5
43 | AAAATTATGCAGTAGGTGCAATACCCTCGGCTTTTT [GTGCAC_site9556] | 11.1 ± 0.64
44 | GAAATAAAAAGAAATGCATGTAATTTTTTTTTTTTT [TGCATGCA_site928] | 7.61 ± 0.83
45 | AAAAGGAAAATACTAGCACACAATATATAATAAACA [CACACA_site285] | 7.99 ± 0.49
46 | AAAAAAAAAAAAAGGTGTACATGCAAAATAAATTCT [XGTACX_site4592] | 8.56 ± 0.35
